# Experimental data taken from the supplement of paper PMC13380429.
# Tested on: Vero E6 infected with SARS-CoV-2
# Assay: SARS-CoV-2 infection rate relative to infected DMSO; higher = more infection, active = 60 or less
# Settings: 24 h
row,SMILES,SARS-CoV-2 infection rate
1,CCCSc1nc(N[C@@H]2C[C@H]2c2ccc(F)c(F)c2)c2nnn([C@@H]3C[C@H](OCCO)[C@@H](O)[C@H]3O)c2n1 [ticagrelor] (10 µM),104% (inactive)
2,O=C(c1ccc2nccnc2c1)N1CCCCC1 [ampalex] (10 µM),104% (inactive)
3,CCCNCCc1ccc(NS(=O)(=O)c2ccc(OC(F)(F)F)cc2)cc1 (10 µM),110% (inactive)
4,O=C(Nc1ccc(S(=O)(=O)C(F)(F)F)cc1)C1=CCN(c2ncccc2C(F)(F)F)CC1 (10 µM),108% (inactive)
5,Cc1ccc(Oc2ccccc2-c2csc(N=C3NCCCN3)n2)c(C)c1 [abafungin] (10 µM),100% (inactive)
6,CC[C@@H]1Cn2c(c3nc(-c4ccccc4)nc-3n(C)c2=O)N1 (10 µM),90.5% (inactive)
7,N=C(N)NC(=N)Nc1ccccc1 [1-phenylbiguanide] (10 µM),86.5% (inactive)
8,O=C(O)c1ccccc1C(=O)Nc1ccc(-c2ccccc2)cc1 [kartogenin] (10 µM),97.5% (inactive)
9,Oc1ccc2c3c1O[C@H]1c4[nH]c5c(c4C[C@@]4(O)[C@@H](C2)N(CC2CC2)CC[C@]314)C[C@@]1(O)[C@H]2Cc3ccc(O)c4c3[C@@]1(CCN2CC1CC1)[C@H]5O4 [nor-binaltorphimine] (10 µM),114% (inactive)
10,CN1[C@@H]2CC[C@H]1C[C@@H](OC(=O)c1c[nH]c3ccccc13)C2 [tropisetron] (10 µM),102% (inactive)
11,Cc1cc(Nc2ccc(NC(=O)c3ccc(Nc4ccnc5ccccc45)cc3)cc2)nc(N)n1 (0.833333 µM),104% (inactive)
12,Cc1cc2c(cc1CC(=O)c1sccc1S(=O)(=O)Nc1onc(C)c1Cl)OCO2 [sitaxentan] (10 µM),101% (inactive)
13,C=C(c1ccc(C(=O)O)cc1)c1cc2c(cc1C)C(C)(C)CCC2(C)C [bexarotene] (10 µM),108% (inactive)
14,FC(F)(F)C(F)(F)C(F)(F)C(F)(F)C(F)(F)C(F)(F)C(F)(F)C(F)(F)Br [perflubron] (10 µM),102% (inactive)
15,Cc1noc(C)c1-c1ccc(-c2cc(C(N)=O)c(NC(N)=O)s2)c(O[C@H]2CCNC2)c1 (10 µM),104% (inactive)
16,CCN(CC)CCOC(=O)c1cc(Cl)c(N)cc1OC (10 µM),104% (inactive)
17,COC(=O)c1cc(OC)c2c(c1-c1c(C(=O)OC)cc(OC)c3c1OCO3)OCO2 [bifendate] (10 µM),108% (inactive)
18,CNC(C)(C)Cc1ccccc1 [mephentermine] (10 µM),117% (inactive)
19,N#CSc1cc(SC#N)c(N)nc1N (0.833333 µM),98.5% (inactive)
20,COc1cc2nccc(Oc3ccc(NC(=O)C4(C(=O)Nc5ccc(F)cc5)CC4)cc3)c2cc1OC [cabozantinib] (0.833333 µM),97.5% (inactive)

row,SMILES,SARS-CoV-2 infection rate
1,C[C@]12CC[C@@H](O)C[C@H]1CC[C@@H]1[C@@H]2CC[C@]2(C)C(=O)CC[C@@H]12 [3-alpha-hydroxy-5-beta-androstan-17-one] (10 µM),102% (inactive)
2,CCC1=C[C@@H]2CN(C1)Cc1c([nH]c3ccccc13)[C@@](C(=O)OC)(c1cc3c(cc1OC)N(C)[C@H]1[C@@](O)(C(=O)OC)[C@H](OC(C)=O)[C@]4(CC)C=CCN5CC[C@]31[C@@H]54)C2 [vinorelbine] (10 µM),115% (inactive)
3,CCCCN(Cc1ccc(C(=O)NO)cc1)C(=O)Nc1ccccc1 [nexturastat-A] (0.833333 µM),105% (inactive)
4,O=S(=O)(c1ccccc1)c1cnc2c(N3CCNCC3)cccc2c1 (10 µM),106% (inactive)
5,Fc1ccc(C(OCCN2CCN(C/C=C/c3ccccc3)CC2)c2ccc(F)cc2)cc1 (10 µM),65.5% (inactive)
6,CC(C)(C)CC(C)(C)c1ccc(O)c(Cc2ccc(Cl)cc2Cl)c1 [clofoctol] (10 µM),94% (inactive)
7,O=C1CNC(=O)CN1 [piperazinedione] (0.833333 µM),106% (inactive)
8,Cc1ccc(/C=N/NC(=O)c2ccccc2Oc2ccccc2)o1 (10 µM),82.5% (inactive)
9,COc1cc2ncnc(Nc3ccc(O)c(Br)c3)c2cc1OC (10 µM),103% (inactive)
10,CN1CCN(C2CCN(C(=O)Nc3cc(Oc4ccc(NC(=O)C5(C(=O)Nc6ccc(F)cc6)CC5)c(F)c4)ccn3)CC2)CC1 [golvatinib] (0.833333 µM),104% (inactive)
11,CCCOC(C(=O)OC1CCN(C)CC1)(c1ccccc1)c1ccccc1 [propiverine] (10 µM),41% (active)
12,CC(=O)Nc1ccc(OC[C@](C)(O)C(=O)Nc2ccc([N+](=O)[O-])c(C(F)(F)F)c2)cc1 [andarine] (10 µM),116% (inactive)
13,Cc1ncc(OC[C@@]2(c3cccc(F)c3)C[C@H]2C(=O)Nc2ccc(F)cn2)c(C)n1 [lemborexant] (10 µM),112% (inactive)
14,Cc1ccccc1N1CCN(S(=O)(=O)C[C@]23CC[C@H](C[C@@H]2NC(=O)[C@@H](N)CCS(C)(=O)=O)C3(C)C)CC1 (10 µM),95% (inactive)
15,Nc1c(S(=O)(=O)O)cc(Nc2cccc3ccccc23)c2c1C(=O)c1ccccc1C2=O (10 µM),112% (inactive)
16,COC1=C2C[C@@H](C)C[C@H](OC)[C@H](O)[C@@H](C)/C=C(\C)[C@H](OC(N)=O)[C@@H](OC)/C=C\C=C(/C)C(=O)NC(=CC1=O)C2=O [geldanamycin] (0.833333 µM),98.5% (inactive)
17,C[C@@]12CCc3occc3[C@H]1CC[C@@]13C[C@@H](CC[C@H]12)[C@@](O)(CO)C3 [cafestol] (10 µM),112% (inactive)
18,CCCCCCCCCCCCCCCCCCN(CCCCCCCCCCCCCCCCCC)CCCN(CCO)CCO [avridine] (10 µM),102% (inactive)
19,COc1ccc(C2CC(c3ccccc3)=NN2c2ccc(S(N)(=O)=O)cc2)cc1 (stereo not given) (10 µM),87% (inactive)
20,Cc1cn([C@@H]2C[C@@H](O)[C@H](CO)O2)c(=O)[nH]c1=O [telbivudine] (10 µM),118% (inactive)
